A549 tox: counter-screen for Nrf2 inhibitors: cytotoxicity in A549 cells | A549 ARE-Fluc cells, CellTiter-Fluor viability, 18-24 h | Potency, µM (titrated, usually from 46 µM), usual class: inhibitors | hit rate 0.16% among 390,000 | AID 504648
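A549 ARE_Fluc cells in 5% FBS OPTI-MEM were exposed to compounds in concentration-response for 18-24 h at 37 deg C. Viability was read by CellTiter-Fluor fluorescence (Ex 405/Em 525) after 30 min, before the luciferase read.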
LDHA inh: LDHA (human) enzyme inhibition; P00338; purified LDHA, NADH/diaphorase-resazurin fluorescence; hits give low values; activity change, % (values are at about 110 or 230 µM); hit rate 0.15% among 480,000; AID 1347041; in the data active means activity change below about -30%; inconclusive means mostly about -25% to -30%
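Resorufin fluorescence (ex540/em590), read at 0 and 20 min after diaphorase/resazurin addition, reports the NADH left after a 5 min room-temperature reaction of 2 nM human LDH5 with 0.06 mM NADH and 0.2 mM pyruvate.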
Nrf2 activator: activates Nrf2 signaling; AREc32 ARE-luciferase reporter (MCF7-derived line), luminescence, 24 h; Potency, µM (series often up to 46.1 µM), most hits filed as activators; hit rate 0.31% among 410,000; further: nearly all actives have a fitted effect of over 65% in size
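Luminescent ARE reporter assay in AREc32_Fluc cells: overnight plating at 37 deg C, 24 hr compound incubation, Steady-Glo added, 30 min RT before reading.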
12-LOX inh: ALOX12 (human) lipoxygenase inhibition | purified 12hLO, xylenol orange hydroperoxide absorbance | Potency, µM (doses to about 108 µM), usual class: inhibitors | hit rate 1.1% among 580,000
Target sequence (P18054 whole entry, looked up): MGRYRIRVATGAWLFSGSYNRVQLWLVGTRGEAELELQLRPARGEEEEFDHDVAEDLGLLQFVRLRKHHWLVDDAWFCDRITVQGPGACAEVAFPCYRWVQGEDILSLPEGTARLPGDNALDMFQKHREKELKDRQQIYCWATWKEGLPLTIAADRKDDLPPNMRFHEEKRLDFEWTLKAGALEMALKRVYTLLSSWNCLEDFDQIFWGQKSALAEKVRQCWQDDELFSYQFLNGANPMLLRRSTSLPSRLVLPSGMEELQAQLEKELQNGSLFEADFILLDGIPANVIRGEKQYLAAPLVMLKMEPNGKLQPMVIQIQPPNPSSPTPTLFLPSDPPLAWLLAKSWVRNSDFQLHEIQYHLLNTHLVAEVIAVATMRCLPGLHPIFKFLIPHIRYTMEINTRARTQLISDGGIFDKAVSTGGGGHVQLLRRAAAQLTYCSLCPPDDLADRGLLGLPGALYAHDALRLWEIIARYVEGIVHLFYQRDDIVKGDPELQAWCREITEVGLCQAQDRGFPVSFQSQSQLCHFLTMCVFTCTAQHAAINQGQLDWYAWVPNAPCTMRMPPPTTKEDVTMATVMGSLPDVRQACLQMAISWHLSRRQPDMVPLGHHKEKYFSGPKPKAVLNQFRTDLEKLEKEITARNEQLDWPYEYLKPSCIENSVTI
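Purified human 12hLO at 150 nM in 25 mM Hepes, 0.01% Triton X-100, pH 7.0, preincubated 15 min at room temperature with compound. Reaction started with 40 uM arachidonic acid, 30 min at room temperature. Hydroperoxide measured by Fe-xylenol orange, 573/405 nm absorbance ratio.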
ERG Ets-DNA blk: inhibitors of human ERG Ets domain-DNA interaction. P11308. fluorescence polarization, His-ERG Ets domain / labelled DNA. Potency, µM (highest dose often 76.9 µM), usual class: inhibitors. hit rate 0.028% among 370,000; active means well fitted inhibition curve with a large enough effect in the polarisation, with a control signal flat; inconclusive means small, poorly fitted or top-dose-only effect, or effect the other way, or a change in a side signal; inactive means no such curve, though single readings can be large or run the other way; the % refers to the polarisation;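 further: polarization taken with two DNA probes labelled with fluorescein and Texas red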
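His-tagged ERG Ets domain (1 uM in the protein solution; 300mM KCl, 50mM Tris-HCl, 1mM EDTA, 1mM DTT, pH 7.5) received compound, then a probe mix of 5 nM fluorescein-DNA and 100nM Texas-615-DNA. Fluorescence polarization was read for both dyes.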
Nrf2 block: inhibitors of Nrf2 signaling | A549 ARE-Fluc reporter, luciferase luminescence, 18-24 h | Potency, µM (doses to about 46 µM), usual class: inhibitors | hit rate 2.1% among 360,000 | AID 504444; further: nearly all actives have a fitted effect of over 60% in size
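A549 ARE_Fluc cells (5000/well, 5% FBS OPTI-MEM) pre-incubated 2 h, then treated with compounds 18-24 h at 37C/5% CO2 in concentration-response. CellTiter-Fluor viability read first; BugLite luciferase luminescence after 15 min at room temperature gives Nrf2 activity.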
Hits are given with their value; 0 = inactive; ? = inconclusive; - = not tested or not shown; ! = repeats disagree. In the library only some 2.7% were active in any assay of this set; here they are far more common. Unless noted, the call rests on the fitted dose curve; in most records, active means well fitted curve in the direction sought with a large enough effect; inconclusive means small, poorly fitted or top-dose-only effect, or another doubt; inactive means no such curve, though single readings can be large; an effect the other way counts as inactive or inconclusive.

SMILES	A549 tox	LDHA inh	Nrf2 activator	12-LOX inh	ERG Ets-DNA blk	Nrf2 block
C=CCC1Cc2c(N)cccc2C(CC=C)N1 (stereo not drawn)	-	0	-	?	-	-
Cn1c(SCC(=O)Nc2cccc(C(=O)O)c2)nnc1-c1cc2cc(Br)ccc2o1	0	-34.2	0	0	0	0
CN(C(=O)c1ccnc(-c2nnc3ccc(N4CCOCC4)nn23)c1)c1ccccc1	-	-	-	32µM	-	-
CC(C)c1nnc(NC(=O)c2cccc3ncccc23)s1	-	0	-	0	-	-
O=C(c1ccc(Cn2c(=O)[nH]c3ccccc3c2=O)cc1)N1CCN(c2ccc(F)cc2)CC1	0	0	0	0	0	10µM
N#Cc1c(SCC(=O)NCCc2ccccc2)nc(N2CCOCC2)c2c1CCCC2	-	-31	-	0	-	-
O=C(COC(=O)c1cn(-c2ccccc2)nc1-c1ccccc1)Nc1ncc(Cl)cc1Cl	0	0	0	25.1µM	0	0
CC1CCCCN1S(=O)(=O)c1ccc(C(=O)Nc2ccc3ccccc3n2)cc1 (stereo not drawn)	-	0	-	0	-	-
CCc1noc(-c2ccn3c(CNC(=O)c4ccc(F)cc4)nnc3c2)n1	-	-	-	0	-	-
CCC(=O)c1cn(CC(=O)Nc2c(C)cccc2C)c2ccccc12	0	0	0	0	0	0
O=C(CN1CCN(Cc2cccc3cccnc23)CC1)NC1CC1	-	0	-	0	-	-
Cc1ccc(NC(=O)Cn2c(=O)n(-c3ccccc3)c(=O)c3ccc(C(=O)NCc4ccc5c(c4)OCO5)cc32)c(C)c1	0	0	0	0	0	7.3µM
Cc1cccc(CSCc2ccc(C(=O)NC(C)C)o2)c1	0	0	0	0	0	20.6µM
CCOC(=O)c1cc(-c2ccco2)nc2c1c(C)nn2-c1ccccc1	0	0	0	35µM!	0	0
COc1c(C(=O)Nc2nnc(C3CC3)s2)csc1Cl	0	0	8.91µM	0	0	?
Cc1cc(C(=O)N2CCCC(C(=O)c3cccc(C(F)(F)F)c3)C2)n[nH]1 (stereo not drawn)	0	0	0	0	0	18µM
CC(=O)N1c2ccccc2Sc2ccc3ccccc3c21	-	0	0	0	-	-
CCc1cc(C(=O)NC(C)c2ccccc2)sc1C (stereo not drawn)	-	0	-	?	-	-
COC(=O)c1ccc(CNC(=O)c2ccc(S(=O)(=O)N(C)c3ccccc3OC)cc2)cc1	0	0	0	0	0	23.1µM
O=C(Cc1ccc(Cl)cc1Cl)Nc1ccncc1	0	0	0	0	0	16µM
C=CCOC(=O)C1=C[C@H](c2cn(C(C)=O)c3ccccc23)C[C@H](OCc2ccc(CO)cc2)O1	0	0	0	40µM	0	0
O=C(CN1CCc2ccccc2C1)N1N=C(c2ccco2)CC1c1ccco1 (stereo not drawn)	-	0	-	?	-	-
O=C(NCc1cccnc1)C1(c2cccc(C(F)(F)F)c2)CCOCC1	-	0	-	0	-	-
CCCOC(=O)c1c(NC(=O)C(C)Sc2nc(-c3ccccc3)cc(C(F)(F)F)n2)sc(C(=O)N(C)C)c1C (stereo not drawn)	0	0	0	0	0	21µM
O=C(N/N=C\c1cccc(OC(=O)c2ccco2)c1)c1ccc2c(c1)OCO2	0	0	0	0	-	2.31µM
SMILES	A549 tox	LDHA inh	Nrf2 activator	12-LOX inh	ERG Ets-DNA blk	Nrf2 block
O=C(COC(=O)CNC(=O)c1ccccc1F)Nc1ncc(Cl)cc1Cl	0	0	0	39.8µM	0	0
COc1cc(/C=C/C(=O)c2cccc(O)c2)cc(Cl)c1O	-	0	-	25.1µM	-	-
CSc1ccc(S(=O)(=O)Nc2ccc3c4c(cccc24)CC3)cc1	?	0	0	0	0	18µM
Nc1cccc(N2C(=O)c3cccc4c(N)ccc(c34)C2=O)c1	0	0	0	0	?	0
C=CCn1cc(C=O)c2ccccc21	-	0	-	?	-	-
CCOc1ccccc1OCC(=O)OCC(=O)c1c(N)n(CC(C)C)c(=O)n(C)c1=O	0	0	0	0	0	?
Fc1ccc(-c2cnc([C@@H]3COCCN3Cc3ccccc3F)[nH]2)c(F)c1	-	-	-	0	-	-
COc1ccc(NC(=O)CSC2=NC3(CCCCC3)Nc3ccccc32)cc1Cl	-	0	-	?	-	-
COc1ccccc1CN1CCC2(CC1)CCN(C(=O)c1ccncc1)CC2	-	-	-	0	-	-
CN(C)c1cccc(NC2=CC(=[N+]3CCOCC3)CC(C)(C)C2)c1	0	0	0	?	0	0
CCOc1cc(/C=C/C(=O)c2ccc(Cl)cc2)ccc1O	-	0	-	?	-	-
Cc1ccc(-n2nc3c(=O)n(CC(=O)NC(C)CCc4ccccc4)nc(C)c3c2C)cc1 (stereo not drawn)	0	0	0	-	0	5.2µM
C/C(=N\OCC(=O)Nc1ccccc1Br)c1cccs1	0	0	22.4µM	0	0	0
CCN1CCN(c2ccc(S(=O)(=O)N3CCOCC3)cc2NC(=O)c2ccc(OCC(C)C)cc2)CC1	0	0	0	0	0	9.2µM
COc1ccc(S(=O)(=O)NCc2ccncc2)cc1NC(=O)c1ccccc1	0	0	0	?	0	6.5µM
O=C(CSc1nc2ccccc2c(=O)n1CCCN1CCOCC1)Nc1ccc(F)c(Cl)c1	0	0	0	?	0	0
CC(=O)Nc1nc(-c2ccc3c(c2)CCN3S(C)(=O)=O)cs1	0	0	0	0	0	0
Cc1ccc(OC(C)c2nnc(N)s2)cc1Cl (stereo not drawn)	0	0	0	0	0	16µM
O=S(=O)(NCc1ccc2c(c1)OCO2)c1ccc2c(c1)oc1ccccc12	0	0	0	0	-	21µM
Cc1ccccc1OCc1ccc(-c2nc(C#N)c(NCc3cccnc3)o2)o1	0	0	0	0	0	11.6µM
CCCOC(=O)Nc1ccccc1N=C1CCC/C1=C/c1ccccc1	-	0	-	?	-	-
COc1cccc(C(=O)Nc2ccc(N3CCN(Cc4ccccc4)CC3)cc2)c1	0	0	0	0	0	0
Cc1ccc(C(O)CNC(=O)Nc2c(C)cc(C)cc2C)cc1 (stereo not drawn)	-	0	-	0	-	-
Cn1c2ccccc2c(=O)c2cc(C#CC3(O)CCCCC3)ccc21	0	0	0	0	0	?
Cc1ccc(OC(C)C(=O)N2CCN(Cc3nc(N)c4ccccc4n3)CC2)cc1 (stereo not drawn)	-	0	-	0	-	-
CCCc1noc(-c2ccn3c(CNC(=O)c4ccc(CC)cc4)nnc3c2)n1	-	-	-	39.8µM	-	-
S=C(NCCc1c[nH]c2ccccc12)Nc1ccc(Cl)cc1	-	0	-	?	-	-
O=C(NC(=S)Nc1ccc2c(c1)OCCO2)c1ccco1	0	0	0	0	0	?
CCn1c(N)c(-c2csc(Nc3cc(C)ccc3C)n2)c(=O)[nH]c1=O	-	0	-	?	-	-
COc1cc(Cl)c(C)cc1NC(=O)c1cc(=O)n2c(nc3ccccc32)s1	-	0	-	44.7µM	-	-

Source: PubChem (National Center for Advancing Translational Sciences (NCATS))
